ATXN2 expr inh: Primary qHTS for Inhibitors of ATXN expression; HEK-293 ATXN2-luciferase reporter, luminescence, 24 h; Potency, µM (titrated, usually from 57 µM), most hits filed as inhibitors; 360,000 compounds, 0.72% hits; AID 1745845, 2022; note: nearly all actives have a fitted effect of over 55% in size
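qHTS (up to 57 uM final) was run with 24 h compound exposure of reporter cells at 37 °C. Each well was multiplexed: SteadyGlo luminescence measured ATXN2-luciferase expression after a fluorogenic Gly-Phe-AFC viability readout (25 uM final).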
S2 tox: Viability Counterscreen for Primary qHTS for Inhibitors of ATXN expression | S2 cells (HEK-293 line with an ATXN2-luciferase reporter) viability, CellTiter-Fluor protease fluorescence, 24 h | Potency, µM (doses to about 56.7 µM), hits mostly cytotoxic | 400,000 compounds, 0.49% hits | AID 651635, 2014; note: nearly all actives have a fitted effect of over 40% in size
TGFb inhibitor: qHTS for Inhibitors of TGF-b | HepG2 CAGA-GFP TGF-b/SMAD3 reporter, GFP fluorescence, 18 h; TGF-beta stimulated, 500 pg/mL final | 410,000 compounds, 1.2% hits | AID 588855, 2011 | Potency, µM (titrated, usually from 46.1 µM), most hits filed as inhibitors; note: nearly all actives have a fitted effect of over 65% in size
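HEPG2 CAGA-GFP, 1000 cells/well; 2 h settle, 37 C; cpd via pin tool; TGF-b 500 pg/mL final; 18 h, 37 C; GFP imaging ex488/em500-530; %Activity normalised to -TGF-b and +DMSO controls; CRC fit, curve class.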
HepG2 tox: qHTS for Inhibitors of TGF-b: Cytotox Counterscreen | Potency, µM (doses to about 46.1 µM), actives largely listed as cytotoxic | HepG2 CAGA-GFP viability, ATP luminescence, 18 h | 410,000 compounds, 0.76% hits
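CellTiter-Glo luminescence gave cytotoxicity after 18 hours at 37 degrees C. The cells were HepG2 CAGA-GFP in 1% FBS DMEM, stimulated with 500 pg/mL TGF-beta after compound addition. %Activity was normalised to no-cell wells (complete cell-killing) and DMSO (no toxicity), and curves were fitted and classified.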
DRD3 antagonist: qHTS of D3 Dopamine Receptor Antagonist: qHTS | D3R cells, DiscoveRx beta-arrestin luminescence, antagonist mode; stronger effect = lower value | max response, negative = inhibition, % | 360,000 compounds, 2.5% hits | AID 652054, 2013; in the data active = max response below about -50%; inconclusive = no clear call, values can overlap the other calls
Target sequence (P35462 whole entry, looked up): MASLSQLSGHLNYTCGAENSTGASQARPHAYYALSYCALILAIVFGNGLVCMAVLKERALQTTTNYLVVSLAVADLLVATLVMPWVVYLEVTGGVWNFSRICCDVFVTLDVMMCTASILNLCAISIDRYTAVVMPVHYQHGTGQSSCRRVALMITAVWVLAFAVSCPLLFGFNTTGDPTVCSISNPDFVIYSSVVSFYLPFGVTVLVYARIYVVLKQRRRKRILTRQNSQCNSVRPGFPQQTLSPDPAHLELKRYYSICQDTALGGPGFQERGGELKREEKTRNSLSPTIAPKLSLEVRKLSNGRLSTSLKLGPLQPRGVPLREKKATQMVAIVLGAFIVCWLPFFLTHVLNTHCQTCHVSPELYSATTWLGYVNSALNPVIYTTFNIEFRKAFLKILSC
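Cells plated overnight at 1500 cells/well, then exposed to library compounds with dopamine controls for 90 minutes at 37 degrees C. DiscoveRx reagent added for 30–60 minutes at room temperature; luminescence read, quantitative HTS format.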
DRD3 agonist: qHTS of D3 Dopamine Receptor Agonist: qHTS; 410,000 compounds, 0.58% hits; D3R DiscoveRx beta-arrestin cells, luminescence, 90 min; max activation, %; D(3) dopamine receptor (Homo sapiens), P35462; in the data active = max activation above about 30%
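Agonist-mode cell screen: cells plated at 1500/well and incubated overnight at 37 °C, then exposed to library compounds for 90 min at 37 °C. Detection reagent was added for 30–60 min at room temperature, and luminescence was read.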
Each line names hits and unclear results; the compound was inactive in the other large screens; ! = a repeat was not active. Only some compounds are listed: those with a hit (about 4.8% of all), similar ones and a draw of the others. Unless noted, calls come from the whole dose curve; as a rule, active = well fitted curve in the direction sought with a large enough effect; inconclusive = small, poorly fitted or top-dose-only effect, or another doubt; inactive = no such curve, though single readings can be large; an effect the other way counts as inactive or inconclusive.

CCOC(=O)N1CCc2c(sc(NCc3sccc3C)c2C(=O)Nc2ccc(OC)cc2OC)C1	ATXN2 expr inh 14µM (no result: DRD3 antagonist)
Cc1c(N2C(=O)/C(=C\c3ccccc3O)SC2=S)c(=O)n(-c2ccccc2)n1C	TGFb inhibitor inconclusive
CN1CCN(c2nc(-c3ccccc3)c3cc(Cl)ccc3n2)CC1	none
Cc1nc2nc(NCc3ccc(Cl)cc3)[nH]n2c(=O)c1Cc1ccccc1	none (no result: DRD3 antagonist)
CCOc1ccc(-c2nc(CSCC(=O)NC3CCN(Cc4ccccc4)CC3)c(C)o2)cc1	TGFb inhibitor inconclusive, DRD3 antagonist -116.9 (no result: ATXN2 expr inh)
CCC1Oc2ccc(C)cc2N(CC(=O)N(Cc2ccc(C)o2)C2CC(C)(C)NC(C)(C)C2)C1=O (stereo unspecified)	ATXN2 expr inh inconclusive, S2 tox inconclusive, TGFb inhibitor inconclusive, HepG2 tox 13µM
CCOC(=O)N1CCN(C(=O)c2oc3ccc(S(=O)(=O)N4CCCCC4)cc3c2C)CC1	DRD3 agonist 44
CCCCN1CC(c2nc3ccccc3n2CCCCOc2ccc(C)c(C)c2)CC1=O (stereo unspecified)	ATXN2 expr inh inconclusive, TGFb inhibitor 11µM (no result: S2 tox, DRD3 antagonist)
CCOc1ccccc1CNC(=O)CN1C(=O)CCc2cc(S(=O)(=O)N3CCCCC3)ccc21	none (no result: DRD3 antagonist)
CC(C)c1ccc(NC(=O)c2cc3c(=O)oc4ccccc4c3s2)cc1	none (no result: ATXN2 expr inh, S2 tox, DRD3 antagonist)
CCc1cc(C(=O)NNC(=S)Nc2cc(C)ccc2C)cs1	none
CC(C)C[C@H]1CN([C@@H](Cc2ccc(O)cc2)CN2CCCC2CN2C(=S)NC[C@@H]2Cc2ccccc2)C(=S)N1CC1CCCCC1 (stereo partly specified)	S2 tox inconclusive, DRD3 antagonist -51 (no result: TGFb inhibitor, HepG2 tox)
Cc1c(C(=O)Nc2ccc(S(=O)(=O)N(C)C3CCN(C)CC3)cc2)oc2c(Cl)cccc12	ATXN2 expr inh 25µM, TGFb inhibitor inconclusive, DRD3 antagonist -66 (no result: S2 tox)
CCOc1ccc(CCN2C(=S)N([C@@H](CC(C)C)CN3CCCC3CN3C(=S)NC[C@@H]3Cc3ccccc3)C[C@@H]2CC(C)C)cc1 (stereo partly specified)	ATXN2 expr inh inconclusive, S2 tox inconclusive, DRD3 antagonist inconclusive (no result: TGFb inhibitor, HepG2 tox)
O=C(Cc1ccc2c(c1)OCO2)NN=Cc1ccc([N+](=O)[O-])o1	ATXN2 expr inh inconclusive, S2 tox inconclusive, TGFb inhibitor 10µM, DRD3 antagonist inconclusive
NC(=O)CC(NC(=O)Cc1ccc(Br)cc1)c1ccc(N2CCN(c3ccc(F)cc3)CC2)c([N+](=O)[O-])c1 (stereo unspecified)	ATXN2 expr inh inconclusive, S2 tox inconclusive, TGFb inhibitor inconclusive, HepG2 tox 11.2µM
C1=C/C(=C2/C=Cc3ccccc32)c2ccccc2N1	TGFb inhibitor inconclusive (no result: ATXN2 expr inh, S2 tox, DRD3 antagonist, DRD3 agonist)
O=[N+]([O-])c1ccc(O)c(C=Nc2ccc3c(c2)OCO3)c1	DRD3 antagonist -68
COCCn1c(SCC(=O)NNC(=O)c2cc(Cl)ccc2OC)nnc1-c1ccncc1	DRD3 antagonist -100 (no result: ATXN2 expr inh)
Cn1c(=O)n(C)c2cc(N3CCOCC3)c(NS(=O)(=O)c3ccc(Br)cc3)cc21	none (no result: DRD3 antagonist)
CNC[C@H](CC1CCCCC1)NC[C@H](Cc1ccccc1)NCCC12CC3CC(CC(C3)C1)C2	S2 tox 15.8µM, TGFb inhibitor inconclusive, HepG2 tox 12.6µM
COc1ccc(NC(=O)C2CCN(c3cc(-c4ccccc4)nc4ncnn34)CC2)cc1OC	ATXN2 expr inh inconclusive, DRD3 agonist 55
S=c1nc[nH]c2nc[nH]c12	ATXN2 expr inh inconclusive, S2 tox inconclusive, HepG2 tox 1.4µM!
CCOC(=O)N1CCN(C(=O)c2ccc3c(c2)N(C)C(=O)/C(=C\c2ccc(OCC)c(OC)c2)S3)CC1	TGFb inhibitor inconclusive, DRD3 agonist 46
CO[C@@H]1[C@@H](O[C@@H]2O[C@H](C)[C@@H](O[C@H]3C[C@@](C)(O)[C@@H](OC(=O)CC(C)C)[C@H](C)O3)[C@H](N(C)C)[C@H]2O)[C@@H](CC=O)C[C@@H](C)[C@@H](O)/C=C/C=C/C[C@@H](C)OC(=O)C[C@H]1O	none (no result: ATXN2 expr inh, TGFb inhibitor, HepG2 tox, DRD3 antagonist)
CCOC(=O)Cc1csc(NC(=O)CSc2nnc(C)n2C)n1	none
